Data published in PMC4336329 (PLoS ONE, 2015).
The campaign covered roughly 310,000 compounds. About 14,000 (4.5%) showed an effect of 50% or more. The effect is printed as a negative number. Only a selection was taken, and strong results are over-represented in it overall.

target: human ether-à-go-go-related gene (hERG) potassium channel (human, UniProt Q12809); assay: primary screen, population patch clamp on CHO cells stably expressing hERG; higher = less effect of the substance
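Also: peak tail current of the secondary pulse compared with the same well before compound.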

Chain of human ether-à-go-go-related gene (hERG) potassium channel (Q12809 whole entry, looked up): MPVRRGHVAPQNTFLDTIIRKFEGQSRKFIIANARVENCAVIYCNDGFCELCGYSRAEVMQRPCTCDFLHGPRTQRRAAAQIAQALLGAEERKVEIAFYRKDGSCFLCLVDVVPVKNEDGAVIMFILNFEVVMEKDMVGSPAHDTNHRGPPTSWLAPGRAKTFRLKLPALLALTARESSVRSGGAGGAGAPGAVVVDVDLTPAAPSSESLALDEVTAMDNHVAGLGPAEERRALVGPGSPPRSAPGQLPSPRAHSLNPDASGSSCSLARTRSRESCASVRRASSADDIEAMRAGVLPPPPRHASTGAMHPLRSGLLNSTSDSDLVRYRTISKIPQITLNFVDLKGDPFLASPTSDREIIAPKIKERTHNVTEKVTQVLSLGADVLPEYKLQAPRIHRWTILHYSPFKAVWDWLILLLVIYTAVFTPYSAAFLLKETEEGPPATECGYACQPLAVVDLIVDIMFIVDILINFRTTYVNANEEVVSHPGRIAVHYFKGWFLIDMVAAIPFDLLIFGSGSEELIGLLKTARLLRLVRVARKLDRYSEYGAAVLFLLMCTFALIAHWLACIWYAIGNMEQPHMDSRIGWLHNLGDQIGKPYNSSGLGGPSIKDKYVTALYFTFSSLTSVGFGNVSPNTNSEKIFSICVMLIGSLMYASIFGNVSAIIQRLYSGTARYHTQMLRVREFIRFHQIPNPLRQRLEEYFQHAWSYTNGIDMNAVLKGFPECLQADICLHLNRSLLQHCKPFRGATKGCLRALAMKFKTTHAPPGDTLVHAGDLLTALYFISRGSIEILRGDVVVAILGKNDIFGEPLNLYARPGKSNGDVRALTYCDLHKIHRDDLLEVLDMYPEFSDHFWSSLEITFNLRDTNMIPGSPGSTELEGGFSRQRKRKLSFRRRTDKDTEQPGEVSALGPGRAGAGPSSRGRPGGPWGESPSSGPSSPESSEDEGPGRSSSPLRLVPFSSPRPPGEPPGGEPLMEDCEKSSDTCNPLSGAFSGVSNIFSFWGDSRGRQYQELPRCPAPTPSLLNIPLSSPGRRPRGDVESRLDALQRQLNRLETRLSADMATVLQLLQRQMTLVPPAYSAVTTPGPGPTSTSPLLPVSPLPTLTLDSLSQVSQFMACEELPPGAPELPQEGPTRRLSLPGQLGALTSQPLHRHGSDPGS

Structure (SMILES) | hERG current change (%, negative = inhibition) at 10uM
Cc1cc(C(=O)NC(=S)Nc2cccc(NC(=O)C(C)C)c2)ccc1[N+](=O)[O-] | 3.95%
COc1ccc(CCN(C)C2CCCN(C(=O)Cn3cccn3)C2)cc1OC (stereo not shown) | -6.28%
O=C(C1=C[C@H](C2CC2)C[C@H](OCCCCO)O1)N1CCOCC1 | 21.2%
Cc1noc(C)c1S(=O)(=O)N1CCN(c2ccc([N+](=O)[O-])cc2)CC1 | -69%
CCOC(=O)c1ccc(Nc2cc(C)nc3nc(C)nn23)cc1 | -53%
CC(NC(=O)CN(C)Cc1ccc(Br)cc1)c1ccccc1 (stereo not shown) | -19.3%
CCCCNC(=O)Nc1ccc(Br)cn1 | -16.2%
O=c1[nH]cnc2cc(-c3ccc(Br)cc3)sc12 | 12.3%
O=C(NC1CCCc2ccccc21)C1CCN(c2c3c(nc4ncnn24)CCC3)CC1 (stereo not shown) | -31.3%
Clc1cccc(NCc2nnc(SCc3ccccc3)o2)c1 | 3.21%
Clc1ccccc1-c1nnc2sc(-c3cccs3)nn12 | -4.57%
COc1cccc2c1Oc1ncccc1N(C(=O)CCC(=O)NCc1ccc(C)cc1)C2 | -34.4%
CCC(CC)C(=O)Nc1cc([N+](=O)[O-])ccc1F | -2.25%
Cl.O=C(CN1C2=NCCCN2c2ccccc21)c1ccc(Cl)cc1Cl | -79.6%
O=C(c1cccs1)N1CCN(C2CCN(Cc3ccccc3)CC2)CC1 | -64.3%
CCN1C(Nc2ccccc2)=NC[C@@H]1CC(C)C | 3.75%
CCc1nn(CC(=O)NCCCN2CCCC2=O)c(=O)c2cc3sccc3n12 | -12.3%
CC(=O)C(Sc1ccc2nnc(-c3cccnc3)n2n1)C(C)=O | -2.29%
O=C(COc1ccc(S(=O)(=O)NC2CCCCC2)cc1)NC1CC1 | 3.4%
O=C(CCc1ccccc1)Nc1ccnn1C1CCN(C/C=C/c2ccccc2)CC1 | -72.1%
CN(C)c1ccc(C(c2ccc(N(C)C)cc2)c2ccc([N+](=O)[O-])cc2)cc1 | 3.74%
O=C(O)c1cc(=O)c2ccccc2[nH]1 | 8.86%

Structure (SMILES) | hERG current change (%, negative = inhibition) at 10uM
COCCN1Cc2cccc(C(=O)Nc3ccc(S(=O)(=O)N4CCOCC4)cc3)c2C1=O | 27.3%
CCN1C(=O)[C@H]2[C@@H](c3ccc(Cl)cc3)N3C(=O)CN(CCOC)C(=O)[C@@]3(C)[C@H]2C1=O | 3.18%
COc1cc(OC)cc(OC(=O)C2CCN(C(=O)c3ccc(Cl)cc3)CC2)c1 | -33.9%
O=C(CSC1CS(=O)(=O)c2cc([N+](=O)[O-])ccc21)NNC(=O)c1ccccc1 (stereo not shown) | -20.7%
O=C(NCc1nc2ccccc2[nH]1)c1cccc(S(=O)(=O)N2CCCCC2)c1 | 13.9%
COc1ccc(-n2c(C)c3c(OC)cccc(=O)c3c2C)cc1 | -60.2%
Cc1nc(Nc2nc3ccccc3o2)nc(C)c1C | 10.3%
O=C(Nc1cccc2c1CCCC2)C1CCCN(S(=O)(=O)c2cccc3nonc23)C1 (stereo not shown) | -1.23%
CC1CCCN(CCOCCSc2ccccc2)C1.O=C(O)C(=O)O (stereo not shown) | -34.5%
O=C(CCC(=O)N1CCN(Cc2ccc(F)cc2)CC1)Nc1nnc(C2CCCCC2)s1 | 6.92%
CN(C(=S)NC(=O)c1ccccc1)c1c(N)n(Cc2ccccc2)c(=O)[nH]c1=O | 0.51%
Cc1ccc(CNc2nc(-c3cccs3)nc3ccccc23)cc1 | 12.1%
COc1ccccc1N1CCN(Cc2cccc(OC)c2O)CC1 | -64.9%
CCCCOC(=O)Nc1cccc(Cl)c1C | -15.6%
CC(C)CN(CC(C)C)C(=O)c1cccc(S(=O)(=O)N2CCc3ccccc32)c1 | -24.9%
COc1ccc2c(C)nc(Nc3nc(C)cc(C)n3)nc2c1 | 5.64%
N#CC1(CCCN2CCCCC2)c2ccccc2CCc2ccccc21.O=C(O)C(=O)O | -52.7%
COc1cc(Cl)c(C)cc1NC(=O)CSc1nnc(-c2cccnc2)n1Cc1ccco1 | -56.9%
COc1ccc(N2C(=O)CC(Nc3cccc(C(C)=O)c3)C2=O)cc1OC (stereo not shown) | 7.07%
CS(=O)(=O)Nc1ccc(C(=O)N2CCCC2)cc1 | -7.75%
O=[N+]([O-])c1ccccc1C1Nc2cccc3cccc(c23)N1 | 11.8%
CCCc1[nH]nc2c1C(Cc1ccccc1)C(C#N)=C(N)O2 (stereo not shown) | 0.432%

Structure (SMILES) | hERG current change (%, negative = inhibition) at 10uM
Cc1nnc(SCc2ccccc2)nc1/C=C/NOCc1ccc(Cl)cc1Cl | 13.9%
CCOc1ccccc1N1CCN(Cc2cn[nH]c2-c2ccc(F)cc2)CC1 | -72.3%
Cc1ccc(NC(=O)c2cc(S(=O)(=O)N3CCOCC3)cn2C)cc1Cl | 11.2%
CC(=O)Oc1ccc2c(C)c(CC(C)O)c(=O)oc2c1 (stereo not shown) | 6.98%
CCOc1cc(NC(=O)c2ccco2)c(OCC)cc1NC(=O)COc1ccccc1C | 26.4%
Cc1ccn(CCNC(=O)C2CCC(=O)N(Cc3ccc(Cl)cc3)C2)n1 (stereo not shown) | -3.57%
O=C(NCc1cccs1)C1CCN(S(=O)(=O)c2cccc3nsnc23)CC1 | -13.1%
O=C(c1ccco1)N1CCN(c2ncnc3sc4c(c23)CCC4)CC1 | -56.6%
Cc1ccc(NC(=O)C(Cc2ccccc2)NC(=O)c2ccco2)cc1 (stereo not shown) | -3.13%
CCN(C(=O)COC(=O)C1CCN(S(=O)(=O)c2ccc(C)c(C)c2)CC1)C1CCCCC1 | -10.4%
CC(C)C[C@H]1CN=C(Nc2ccccc2)N1CC1CCCC1 | -24%
C/C(=N\NC(=O)CC(C)C)c1ccc(Cl)c(Cl)c1 | 30.7%
OCCC1CN(Cc2ccc(Oc3ncccn3)cc2)CCN1Cc1ccc(F)c(F)c1 (stereo not shown) | -23.6%
CCOc1ccc(C(=O)OCCN(C)C)cc1.Cl | -10.3%
Cc1ccccc1-c1ccc(Nc2ccc(N3CCOCC3)cc2)nn1 | -76%
CN(C)CCCNC(=O)CC(c1ccc(F)cc1)c1ccco1 (stereo not shown) | -37.3%
O=S(=O)(c1ccc2c(c1)OCCO2)N1CCC(n2nnc3cc(F)ccc32)CC1 | -38.7%
COc1ccc(CC(=O)NCCS(=O)(=O)N2CCN(c3ccccc3OC)CC2)cc1 | -17.1%
COc1ccc(C(CNC(=O)c2cccc(S(=O)(=O)N3CCCCC3)c2)N2CCCC2)cc1 (stereo not shown) | -43.8%
O=C(Nc1cccc(C(F)(F)F)c1)C(SCCO)c1ccccc1 (stereo not shown) | -4.8%
COc1ccccc1NC(=O)CSc1nc2sc3c(c2c(=O)n1-c1ccccc1)CCN(C)C3 | -26%
O=S(=O)(Nc1cccc(-n2cnnn2)c1)c1cccc(Cl)c1 | 16.2%

Structure (SMILES) | hERG current change (%, negative = inhibition) at 10uM
COc1ccc(CCN2CC(C(=O)NCc3ccc(F)cc3)CC2=O)cc1OC (stereo not shown) | 2.45%
CCOc1ccccc1C(=O)NC1CC2CCCC(C1)N2Cc1ccc(C)cc1 (stereo not shown) | -65.2%
COc1ccc(OC)c(NC(=O)c2ccc(CN3CCc4ccccc4C3)cc2)c1 | 3.78%
CC(C)c1cc(C(=O)N/N=C/c2cccnc2)cs1 | -31.9%
O=C(NNc1nc2ccccc2nc1C(F)(F)F)c1ccccc1 | 11.9%
COc1ccc(/C=N/NC(=O)c2cccc(Br)c2)cc1CSc1ccccn1 | 2.67%
Cn1c(C(=O)N[C@@H](Cc2ccccc2)C(=O)NCCC(=O)O)cc2cc(Cl)ccc21 | 0.651%
O=C(CN1CCC(n2nnc3cc(C(F)(F)F)ccc32)CC1)NNC(=O)c1ccco1 | -24.6%
Cc1ccc(NC(=O)Cn2c(CCC(=O)O)ccc2-c2cccs2)cc1 | -2.61%
COc1ccc(C2CC3(CC(C)(C)NC(SC)=N3)Oc3cc(O)cc(C)c32)cc1.I (stereo not shown) | -74.3%
CCN(CC)CCOC(=O)c1ccc([N+](=O)[O-])cc1.Cl | -23.1%
COc1ccccc1NC(=O)c1ccccc1-c1nc(-c2ccccc2OC)no1 | -57.7%
CCNC(=S)N/N=C(\C)c1ccc2c(c1)OCCO2 | 13.4%
Cc1nn(C(=O)CCC(=O)NCc2ccccc2Cl)c2ccccc12 | 15.2%
CN=C1c2cc3c(Br)c(OC)ccc3n2CCN1C.Cl | -66.9%
O=c1[nH]c2ccc(Cl)cc2c(-c2ccccc2)c1N1CCN(CCO)CC1 | -64.6%
O=C(NCCc1ccccc1)c1ccc2nc3cc(Cl)ccc3c(=O)n2c1 | 14.1%
O=C(O)c1ccccc1-c1ccccc1C(=O)Nc1ccccc1-c1ccccc1 | 19.8%
Cc1ccc(S(=O)(=O)Nc2cc(-c3ccccc3)nn2C)cc1Cl | 12.2%
Cc1occc1-c1nnc(SCC(=O)Nc2ccc(F)cc2)n1Cc1ccccc1 | -49.4%
COc1ccc2cc3cc(C(=O)NCc4ccco4)oc3nc2c1 | -9.75%
Cc1c(CC(=O)N2C[C@H]3C[C@@H](C2)c2cccc(=O)n2C3)c(=O)oc2c(C)c(O)ccc12 | 4.94%
